Screening results: PubChem BioAssay, several laboratories
p97 inhibitor – inhibitors of human p97 ATPase | P55072 | recombinant p97 ATPase, Kinase-Glo ATP luminescence, 3 h | inhibition, % at 8 µM | hit rate 0.42% among 220,000 | AID 1481; in the data active = inhibition above about 15%;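 note: 0% = DMSO vehicle and 100% = wells lacking enzyme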
Lmaj promast – Leishmania major promastigote growth inhibition | inhibition, % at 10 µM | Leishmania major promastigotes, resazurin fluorescence viability | hit rate 9% among 200,000; in the data active = inhibition above about 50%;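 note: promastigotes grown with compound for 44 hours at 28 °C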
PTEN del growth – PTEN-deleted cell growth suppression; AID 827; hit rate 1.2% among 140,000; HCT116 PTEN-null viability, CellTiter-Glo, 60 h; active compounds read low; viability, % at 10 µM;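 active = viability at or below a set limit, 4 SD under the median of all tested compounds, cut at about 3.7% in these data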;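 note: PTEN knockout HCT116 line with beta catenin targeted HCT116 as companion control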
HCT116 bCat-KO – beta-catenin-lacking colon tumor cell growth suppression | HCT116 beta-catenin knockout viability, CellTiter-Glo, 60 h; active compounds read low | viability, % at 10 µM | hit rate 1.5% among 140,000;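 active = viability at or under a set limit, the compound median less 4 SD, cut at about 6% in these data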;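 note: 0% = Hyamine 1622 control at 20 µM and 100% = untreated cell control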
ROMK primary – modulates human ROMK potassium channel activity; Tet-inducible ROMK, thallium flux fluorescence; actives lie on both sides; P48048; B-score at 10 µM; hit rate 2% among 130,000;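 active = signal ratio slope over the read window, or its plate-corrected B-score, at least 3 SD from the plate mean, either direction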;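 note: B-score of the F/F0 ratio slope over 7 to 12 s after thallium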
Target sequence (P48048 whole entry, looked up): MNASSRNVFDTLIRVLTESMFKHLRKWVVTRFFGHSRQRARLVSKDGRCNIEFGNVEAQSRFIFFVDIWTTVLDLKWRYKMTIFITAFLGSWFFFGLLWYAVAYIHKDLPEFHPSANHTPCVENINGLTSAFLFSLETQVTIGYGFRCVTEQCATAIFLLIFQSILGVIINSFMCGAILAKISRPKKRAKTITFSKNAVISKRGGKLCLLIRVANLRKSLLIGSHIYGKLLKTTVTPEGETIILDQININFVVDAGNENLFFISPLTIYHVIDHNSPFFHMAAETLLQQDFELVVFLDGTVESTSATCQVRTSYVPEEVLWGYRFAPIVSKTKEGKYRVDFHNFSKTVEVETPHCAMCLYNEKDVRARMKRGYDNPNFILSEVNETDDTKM
Insulin prom inh – TRM-6 insulin promoter activity inhibition; TRM-6 cells (human fetal islet line), insulin promoter-eGFP reporter, imaging; reporter expression induced with tamoxifen; inhibition, % at 2 µM; hit rate 0.9% among 130,000; AID 1273;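 active = inhibition above the mean plus 3 SD, with well images judged a real hit on visual review, cut at about 60% in these data, passing the limit was not always enough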
* = called active by the depositor; x = no result given. Sampled rows, rich in hits. Any-hit rate of the full collection: about 10%.

SMILES | p97 inhibitor | Lmaj promast | PTEN del growth | HCT116 bCat-KO | ROMK primary | Insulin prom inh
COc1ccc(OC)c(NC(=O)CN(c2ccc(C(C)C)cc2)S(=O)(=O)c2c(C)noc2C)c1 | 1.4 | 51.7* | 48.3 | 39.9 | x | x
CCCn1c(NC(=O)c2cccc(C)c2C)nc2ccccc21 | -4.2 | 98.2* | 10.4 | 15.8 | 0.373 | -43.8
Nc1ccc(/C=C/C(=O)c2ccco2)cc1 | 0.2 | 51.3* | 68.8 | 69.4 | x | -5.1
COc1ccc(COc2cc(-c3cccc(OC)c3)nc3ccc(NC(=O)c4ccccc4)cc23)cc1 | 9.7 | 68.4* | 18.6 | 19.5 | 0.0132 | 15.0
CCOc1ccc(OCCN(C)Cc2ccccc2)cc1 | -3.0 | 92.8* | 96.0 | 88.1 | 0.0122 | -33.3
Clc1ccc(Cn2c(-c3cccnc3Cl)nc3ccccc32)c(Cl)c1 | -2.1 | 98.6* | 66.4 | 68.3 | 0.16 | x
CO/N=C(/CS(=O)(=O)c1ccc(C)cc1)c1ccc(OC)cc1 | -0.3 | 80.0* | 83.3 | 77.0 | 1.72 | -3.2
CC(=O)Cn1c(N2CCC(Cc3ccccc3)CC2)nc2c1c(=O)[nH]c(=O)n2C | 5.6 | 2.8 | 95.7 | 87.0 | x | x
O=C(NCc1ccc2c(c1)OCO2)c1ccc(CS(=O)(=O)Cc2cccc(Cl)c2)o1 | 3.9 | 79.0* | 91.0 | 88.1 | -1.24 | 28.9
COc1cccc(C(C)NC(=O)Nc2ccccc2Cl)c1 (stereo unspecified) | 4.5 | 17.6 | x | x | -0.42 | -47.4
Cc1cc(C)cc(N(CC(=O)Nc2ccccc2C(=O)N2CCOCC2)S(C)(=O)=O)c1 | 0.6 | -7.7 | 100.3 | 89.6 | 0.76 | -20.0
COc1ccc(NC(=O)CSc2nnc(NC(=O)c3ccc(S(=O)(=O)N4CCOCC4)cc3)s2)cc1 | -0.6 | 76.1* | 87.4 | 89.6 | 0.522 | 22.2
CC1=NN(Cc2c(C)nn(Cc3ccccc3)c2C)C(C)(C)C1 | -1.7 | -5.6 | x | x | 0.256 | x
O=C(Nc1ccc(Cl)c(Cl)c1)Nc1cc(S(=O)(=O)N2CCOCC2)ccc1N1CCCC1 | 10.0 | 68.7* | 23.7 | 37.5 | -1.15 | 28.6
COC(=O)c1cn(-c2ccccc2)c(=O)c2ccccc12 | 5.0 | -1.7 | x | x | -0.0531 | x
COc1ccc2nc(Nc3nc(CSc4nnnn4-c4ccccc4)cc(=O)[nH]3)nc(C)c2c1 | 2.6 | 7.9 | 2.0* | 1.8* | -0.0477 | 14.3
COc1ccc(N(CC(=O)N2CCc3ccccc32)S(=O)(=O)c2c(C)n[nH]c2C)cc1 | -5.5 | 9.9 | 76.4 | 75.8 | -2.01 | x
CCOc1ccc2nc(COC(=O)c3ccncc3)c(C(=O)c3ccccc3)[n+]([O-])c2c1 | 7.5 | x | x | x | x | x
Cc1ccc(S(=O)(=O)N(C)C)cc1NC(=S)NC(=O)C12CC3CC(CC(C3)C1)C2 | 0.8 | -4.8 | 69.6 | 78.3 | -0.0607 | -387.5
O=[N+]([O-])c1ccc(-c2cn3c(n2)CCC3)cc1 | -1.4 | x | x | x | x | x
COCCNC(=O)C1CCCN(S(=O)(=O)c2c(C)noc2/C=C/c2cccs2)C1 (stereo unspecified) | -7.1 | x | x | x | -0.195 | x
CC(C)(C)NC(=O)CON=C1c2ccccc2-c2ccccc21 | 0.2 | 8.3 | 82.4 | 91.7 | -0.268 | -26.7
CC(NC(=O)/C(C#N)=C/c1ccc(Cl)c([N+](=O)[O-])c1)c1ccccc1 (stereo unspecified) | 6.3 | 100.4* | 1.2* | 1.6* | x | x
Cc1cccc(OCCCOc2cccc3cccnc23)c1C | -3.8 | 68.7* | 38.3 | 24.3 | x | x
O=C(N/N=C/c1ccc(-c2cccc([N+](=O)[O-])c2)o1)c1ccc([N+](=O)[O-])cc1 | 0.3 | 64.0* | x | x | -0.492 | x
SMILES | p97 inhibitor | Lmaj promast | PTEN del growth | HCT116 bCat-KO | ROMK primary | Insulin prom inh
CCCN1C2=C(C(=O)CC(C)(C)C2)C(c2ccc(F)cc2)C2=C1c1ccccc1C2=O (stereo unspecified) | -4.1 | 71.8* | 76.4 | 77.6 | 0.273 | 7.1
CCOC(=O)N1CCC(N2CCN(Cc3ccc(C)o3)C(CCO)C2)CC1 (stereo unspecified) | 0.7 | 0.3 | x | x | 0.263 | 27.8
COc1ccc(OC)c(NC(=O)[C@@H]2CCCN2C(=O)c2cccs2)c1 | 2.4 | -5.9 | 98.9 | 99.5 | 0.418 | -15.4
CC(C)c1cccc(C(C)C)c1NC(=O)CNCc1ccccc1F | -0.2 | 59.9* | 83.3 | 74.5 | x | -54.0
COC(=O)C(NC(=O)COc1ccccc1)(Nc1nc2c(s1)CCCC2)C(F)(F)F (stereo unspecified) | -0.7 | 64.6* | 78.4 | 78.8 | x | -4.5
CCOC(=O)c1c(-c2ccccc2)csc1NC(=O)C(C)NCCCN1CCOCC1 (stereo unspecified) | -2.9 | 26.5 | x | x | -2.17 | -38.1
C=CCc1cccc(/C=N/NC(=O)CNc2cccc3ccccc23)c1O | -4.3 | -13.9 | 1.8* | 3.2* | 0.901 | 6.7
CC(NC(=O)CCCn1cc([N+](=O)[O-])cn1)c1ccccc1 (stereo unspecified) | -3.1 | 1.3 | x | x | x | -21.4
O=C(CCCOc1ccccc1)Nc1ccc(Cl)cn1 | -3.1 | -4.3 | x | x | 0.655 | x
N#CCC(=O)Nc1ccc(C(=O)NCC(c2ccco2)N2CCCCC2)cc1 (stereo unspecified) | 1.7 | -0.9 | x | x | 0.791 | x
c1cc(CSc2nnc(-c3ccc4c(c3)OCO4)o2)ccn1 | 2.1 | 11.9 | 88.9 | 85.7 | -0.00545 | -7.1
O=c1cc(/N=C/c2coc3c(ccc4ccccc43)c2=O)[nH]c(=S)[nH]1 | -0.1 | 51.4* | 95.0 | 93.2 | x | -7.4
CC(C)NC(=S)N/N=C/c1c[nH]c2ccccc12 | 3.7 | 65.8* | 81.3 | 86.9 | x | 14.8
Cc1nc(NC(=O)CSc2nnnn2Cc2ccccc2)sc1C | -6.7 | 30.4 | 83.6 | 85.3 | x | x
COc1ccccc1C(c1nnnn1Cc1ccccc1)N1CCN(C2CCCC2)CC1 (stereo unspecified) | 1.1 | 11.6 | 94.0 | 86.2 | x | -26.7
CC(C)C(C(=O)NCc1ccco1)N(C(=O)CNS(=O)(=O)c1ccc(Cl)cc1)C1CCCC1 (stereo unspecified) | -4.9 | 89.0* | 72.7 | 83.2 | -2.71 | x
O=C(Nc1ncc(Cl)cc1Cl)c1c(F)cccc1Cl | -0.5 | 9.9 | x | x | 0.011 | x
CCn1c(SCC(=O)Nc2ccc(N3CCOCC3)c(Cl)c2)nnc1-c1ccc(N)cc1 | -7.2 | 73.5* | 72.6 | 67.4 | 0.475 | 6.9
COc1ccc(N2C(=O)C(Cl)=C(Nc3ccccc3O)C2=O)cc1 | 3.3 | 98.5* | 78.1 | 76.6 | 0.376 | -37.5
COc1ccc2c(C)cc3n[nH]c(=S)n3c2c1 | 4.5 | x | x | x | x | x
CCCOc1ccc(C(C)(O)CN2CCOCC2)cc1 (stereo unspecified) | -6.6 | 1.3 | 101.3 | 87.2 | x | x
O=C(NCc1cn(-c2ccccc2)nc1-c1ccc(F)cc1)c1cccc([N+](=O)[O-])c1 | 6.2 | 81.0* | 60.2 | 68.4 | x | x
Fc1ccc(N2CCN(Cc3cnc(N4CCOCC4)s3)CC2)cc1 | -0.9 | 63.6* | x | x | -0.777 | x
